SNCA viab count – cell viability loss counter-screen | AID 1671193 | HEK-293-SNCA-luc viability, GF-AFC fluorescence, 24 h | Potency, µM (series often up to 57.1 µM), actives largely listed as cytotoxic | hit rate 0.12% among 150,000; also: nearly all actives have a fitted effect of over 30% in size
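Cytotoxicity counterscreen: after 24 h compound treatment of genome-edited SNCA-luciferase HEK-293 cells, live-cell protease substrate GF-AFC read by fluorescence after 30 min; activity scaled between DMSO (0%) and medium-only (-100%), curves Hill-fitted.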
IP6K1 inhibitor – blocks human inositol hexakisphosphate kinase 1. Q92551. hit rate 0.81% among 140,000. IP6K1 kinase, ADP-Glo luminescence, 2 h; hits give low values. activity change, % (series mostly up to about 58 µM); in the data active = activity change below about -25%
Target sequence (Q92551 whole entry, looked up): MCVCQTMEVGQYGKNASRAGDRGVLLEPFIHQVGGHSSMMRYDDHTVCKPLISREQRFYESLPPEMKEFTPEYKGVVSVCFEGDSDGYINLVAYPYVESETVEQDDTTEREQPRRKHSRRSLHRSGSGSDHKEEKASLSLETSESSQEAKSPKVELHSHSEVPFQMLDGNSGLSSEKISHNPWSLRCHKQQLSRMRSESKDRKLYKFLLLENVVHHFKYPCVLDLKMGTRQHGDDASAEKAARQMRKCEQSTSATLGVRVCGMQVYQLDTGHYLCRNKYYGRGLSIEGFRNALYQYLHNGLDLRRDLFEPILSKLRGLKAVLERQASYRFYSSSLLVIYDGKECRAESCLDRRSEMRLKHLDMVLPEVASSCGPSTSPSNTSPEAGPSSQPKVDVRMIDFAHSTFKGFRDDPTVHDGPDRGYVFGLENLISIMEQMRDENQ
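ADP-Glo luminescence measures ADP made by human IP6K1 during a 2 h RT reaction with ATP/IP6 (mix at 1.3 mM/130 uM); top library doses 57.5 and 19.1 uM final.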
SNCA expr inh – inhibitors of alpha-synuclein (SNCA) gene expression. HEK-293 SNCA-luciferase knock-in, luminescence, 24 h. Potency, µM (top dose mostly 57.2 µM), most hits filed as inhibitors. hit rate 0.17% among 140,000; also: nearly all actives have a fitted effect of over 45% in size
KDM5B inhibitor – KDM5B demethylase inhibition; Q9UGL1; AID 1347165; KDM5B demethylase, FDH-coupled NADH fluorescence (FDH is formaldehyde dehydrogenase); Potency, µM (series often up to 57.7 µM), hits mostly inhibitors; hit rate 2.6% among 220,000; also: nearly all actives have a fitted effect of over 70% in size
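Inhibition is measured as reduced NADH fluorescence generation from FDH coupling to formaldehyde release. Truncated KDM5BΔAP at 200 nM final acts on H3K4me3 peptide (12.5 µM in substrate mix) in pH 7.5 HEPES buffer with Tween-20, 30 min, room temperature.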
IP6K1 inh cnf – human IP6K1 inhibition, confirmatory; shares compounds with IP6K1 inhibitor; recombinant IP6K1 kinase, ADP-Glo luminescence, 2 h; Potency, µM (series often up to 49 µM), usual class: inhibitors; hit rate 13% among 1,200; also: nearly all actives have a fitted effect of over 65% in size
Of the large screens only hits and unclear results are named; the others gave an inactive call (follow-up assays come after a bar, where shown). A selection: hits, their analogues and other compounds. The true share with any hit is near 3%. Unless noted, calls follow the shape of the dose curve; as a rule, active = well fitted curve in the direction sought with a large enough effect; inconclusive = small, poorly fitted or top-dose-only effect, or another doubt; inactive = no such curve, though single readings can be large; an effect the other way counts as inactive or inconclusive.

CC(C)c1cc(-c2n[nH]c(=O)n2-c2ccc3c(ccn3C)c2)c(O)cc1O	IP6K1 inhibitor -42.5, SNCA expr inh inconclusive (no result: KDM5B inhibitor) | IP6K1 inh cnf 9.2µM
CCOc1ccc(NC(=O)c2ccc(-c3nnc4ccc(NC(=O)C5CC5)cn34)cc2)cc1	KDM5B inhibitor inconclusive
COc1ccc(-c2cccc(C(=O)NCCc3ccc(Cl)cc3)c2)nn1	none (no result: SNCA viab count, SNCA expr inh, KDM5B inhibitor)
Cc1ccc(C(=O)Nc2ccc(CN3CCN(C)CC3)c(C(F)(F)F)c2)cc1C#Cc1cnc2[nH]ncc2c1	SNCA viab count inconclusive, IP6K1 inhibitor -60.6 (no result: SNCA expr inh, KDM5B inhibitor) | IP6K1 inh cnf 7.31µM
COc1cncc(-c2cc(C(=O)NCc3cccnc3)c3c(c2)N(C)CCO3)c1	IP6K1 inhibitor -28.0, SNCA expr inh inconclusive | IP6K1 inh cnf inconclusive
Cc1ccccc1-c1cc(C(=O)NCc2cnn(C)c2)c2c(c1)N(C)CCO2	IP6K1 inhibitor -25.1, SNCA expr inh inconclusive, KDM5B inhibitor 31.6µM | IP6K1 inh cnf inconclusive
O=C1CC(c2noc(-c3ccccc3)n2)CN1c1ccc(Cl)cc1 (stereo unspecified)	none
Cc1nn(-c2ccccc2)c2sc(C(=O)Nc3cccc(O)c3)cc12	SNCA viab count inconclusive, IP6K1 inhibitor -27.2, SNCA expr inh inconclusive | IP6K1 inh cnf inconclusive
Cc1cccc(N2Cc3c(NCCCc4ccccc4)ncnc3N(C)CC2=O)c1	none (no result: KDM5B inhibitor)
Cc1ccc(Nc2ccnc(N3CCCC(C(=O)NCCc4ccccc4)C3)n2)cc1 (stereo unspecified)	none (no result: KDM5B inhibitor)
CC(C)NC(=O)C1CCN(c2nc3ccccc3nc2C(F)(F)F)CC1	IP6K1 inhibitor -35.1 | IP6K1 inh cnf inactive
Oc1cccc(Nc2ncnc3sc4c(c23)CCCC4)c1	IP6K1 inhibitor -28.0, KDM5B inhibitor inconclusive | IP6K1 inh cnf inconclusive
CCCCNC(=O)C1CCN(c2nc3ccccc3nc2C(F)(F)F)CC1	IP6K1 inhibitor -28.9 | IP6K1 inh cnf inactive
CCN1CCN(Cc2ccc(NC(=O)c3ccc(C)c(/C=C/c4cnc5[nH]ccc5c4OC)c3)cc2C(F)(F)F)CC1	SNCA viab count 23.8µM, IP6K1 inhibitor -39.3 (no result: SNCA expr inh, KDM5B inhibitor) | IP6K1 inh cnf 4.61µM
OCCCNc1cc(-c2ccnc(Nc3cccc(Cl)c3)n2)ccn1	SNCA viab count inconclusive, IP6K1 inhibitor -26.4, SNCA expr inh inconclusive (no result: KDM5B inhibitor) | IP6K1 inh cnf inconclusive
O=C1COc2ccc(-c3cn[nH]c3)nc2CN1Cc1ccc(C(F)(F)F)cc1	none
COc1ccccc1-c1ccc(CN2CCC(NC(=O)C3CCCC3)C2)cc1 (stereo unspecified)	none (no result: SNCA viab count, SNCA expr inh, KDM5B inhibitor)
CCOc1cc(C(=O)Nc2ncc(C)s2)ccc1OC	none (no result: SNCA viab count, IP6K1 inhibitor, SNCA expr inh)
CN1CCOc2c(C(=O)NCc3cccnc3)cc(-c3ccccc3F)cc21	SNCA viab count inconclusive, IP6K1 inhibitor -28.6, KDM5B inhibitor 25.1µM | IP6K1 inh cnf inactive
COc1ccc(N2CC(c3noc(-c4ccc(Cl)cc4)n3)CC2=O)cc1 (stereo unspecified)	none
O=C(Cc1cccc(Cl)c1)N[C@@H]1CN(c2ncccn2)C[C@H]1CO	KDM5B inhibitor inconclusive
CCOC(=O)c1oc2c(c1C)-c1nn(Cc3ccc(Cl)cc3)cc1CC2	IP6K1 inhibitor -38.4, KDM5B inhibitor inconclusive | IP6K1 inh cnf inconclusive
Cc1c(C)n(C)c2ccc(C(=O)N3CCN(c4ccccc4)CC3)cc12	IP6K1 inhibitor -26.9 | IP6K1 inh cnf inactive
Cc1cccc(N2CCN(c3ccc(C(=O)O)cc3NC(=O)c3cccc(Cl)c3)CC2C)c1 (stereo unspecified)	IP6K1 inhibitor -28.1, KDM5B inhibitor inconclusive | IP6K1 inh cnf inconclusive
CCc1ccc(NC(=O)N2CCc3c(nc4cc(-c5ccc(OC)cc5)[nH]n4c3=O)C2)cc1	KDM5B inhibitor inconclusive
CC1CCN(C(=O)CSc2nc(-c3ccccc3)no2)CC1	IP6K1 inhibitor -26.2, KDM5B inhibitor inconclusive | IP6K1 inh cnf inconclusive
O=C(NCc1cccc(F)c1)[C@@H]1CCCN1c1nccc(Nc2ccccc2Cl)n1	none (no result: KDM5B inhibitor)
CCn1nc(C)c(CCNC(=O)C2CCC(=O)N(C3CCCC3)C2)c1C (stereo unspecified)	IP6K1 inhibitor -25.0 | IP6K1 inh cnf inactive

Assay outcomes (PubChem)
